# Measurements: PubChem BioAssay
# Tests used:
# [1] = test system: Human papillomavirus type 1a protein E7 (residues 44-93); assay: small molecules binding HPV E7 44-93 – biochemical, small-molecule microarray, residues 44-93, 635 nm fluorescence, primary screen (AID 1108); conditions: fluorescence 635 nm, higher = more signal;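 further: E7 fragment applied at 1 µg/mL in TBST for 1 h at 4 C; score combines spot fluorescence with its signal to noise ratio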
# [2] = hepatitis C replication reporter changes, two-sided – Huh7 cells, luciferase reporter, HCV replication inhibitor project, primary screen (AID 1109); conditions: Huh7 HCV replicon luciferase reporter, 48 h; higher = more signal;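 further: huh7 hepatoma cells harbouring a luciferase neomycin HCV replicon reporter; luciferase luminescence as measure of HCV replicon replication; test concentration not given here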
# [3] = target: Left-right determination factor 2 (Homo sapiens) (UniProt O00292); assay: small molecules binding LEFTY2 protein – biochemical, small-molecule microarray, 635 nm fluorescence scan, primary screen (AID 1110); conditions: higher = more signal
# [4] = target: Calmodulin-1 (Homo sapiens) (UniProt P0DP23); assay: small molecules binding calmodulin-1 with EGTA – biochemical, small-molecule microarray, Cy5-labelled CALM1, profiling panel (AID 1111); conditions: Cy5-CALM1 binding fluorescence, higher = more signal;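 further: labelled calmodulin applied in Tris saline Tween buffer holding calcium plus EGTA and DTT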
# [5] = target: Calmodulin-1 (Homo sapiens) (UniProt P0DP23); assay: small molecules binding Ca-loaded calmodulin-1 – biochemical, small-molecule microarray, Cy5-labelled CALM1, plus calcium, artefact control for SMM control-protein annotation, profiling panel (AID 1112); conditions: Cy5-CALM1 binding fluorescence, higher = more signal;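 further: score merges spot fluorescence with signal to noise from triplicate slides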
# [6] = probe aWnt5a binding to arrayed compounds – biochemical, biotinylated probe, 635/667 nm fluorescence, primary screen (AID 1113); conditions: small-molecule microarray, higher = more signal;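 further: score merges 667 nm fluorescence intensity with signal-to-noise per printed feature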
# [7] = probe aShh binding to arrayed compounds – biochemical, biotinylated probe, 635/667 nm fluorescence, primary screen (AID 1114); conditions: small-molecule microarray, higher = more signal;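 further: probe is biotin-labelled aShh protein from a stem cell growth factor screen; measures binding of labelled protein to compounds printed on the slide; score merges feature fluorescence at 667 nm with signal-to-noise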
# [8] = probe aNog binding to arrayed compounds – biochemical, biotinylated probe, 635/667 nm fluorescence, primary screen (AID 1115); conditions: small-molecule microarray, higher = more signal;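 further: probe is biotinylated aNog protein used at 0.15 µg/mL for 1 h at 4 C; z-score combines 667 nm fluorescence of each spot with its signal to noise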
# [9] = target: Torsin-1A-interacting protein 1 (Homo sapiens) (UniProt Q5JTV8); assay: compound microarray binding of lysate hLAP1 – cell lysate, small-molecule microarray, COS7 lysate, 635/667 nm fluorescence, primary screen (AID 1116); conditions: 635 nm fluorescence, higher = more signal
# [10] = target: Alpha-bungarotoxin (Bungarus multicinctus) (UniProt P60615); assay: compounds binding labelled alpha-BTX control protein – biochemical, small-molecule microarray, Alexa647 label, 635/667 nm fluorescence, artefact control for SMM control protein annotation, profiling panel (AID 1117); conditions: alpha-BTX-A647 binding fluorescence, higher = more signal
# Sequence of Alpha-bungarotoxin (Bungarus multicinctus) (P60615 whole entry, looked up): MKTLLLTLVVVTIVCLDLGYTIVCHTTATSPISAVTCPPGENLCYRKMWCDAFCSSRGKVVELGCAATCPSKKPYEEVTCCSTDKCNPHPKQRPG
# Sequence of Left-right determination factor 2 (Homo sapiens) (O00292 whole entry, looked up): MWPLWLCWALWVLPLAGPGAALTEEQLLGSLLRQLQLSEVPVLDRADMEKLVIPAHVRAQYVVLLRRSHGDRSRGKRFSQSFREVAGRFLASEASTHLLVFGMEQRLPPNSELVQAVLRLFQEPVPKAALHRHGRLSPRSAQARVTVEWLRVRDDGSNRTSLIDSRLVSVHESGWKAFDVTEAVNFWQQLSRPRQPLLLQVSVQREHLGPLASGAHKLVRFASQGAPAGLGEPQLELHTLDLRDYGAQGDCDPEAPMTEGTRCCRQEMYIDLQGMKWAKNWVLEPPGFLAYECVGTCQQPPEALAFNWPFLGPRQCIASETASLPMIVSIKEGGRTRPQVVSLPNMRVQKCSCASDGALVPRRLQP
# Sequence of Torsin-1A-interacting protein 1 (Homo sapiens) (Q5JTV8 whole entry, looked up): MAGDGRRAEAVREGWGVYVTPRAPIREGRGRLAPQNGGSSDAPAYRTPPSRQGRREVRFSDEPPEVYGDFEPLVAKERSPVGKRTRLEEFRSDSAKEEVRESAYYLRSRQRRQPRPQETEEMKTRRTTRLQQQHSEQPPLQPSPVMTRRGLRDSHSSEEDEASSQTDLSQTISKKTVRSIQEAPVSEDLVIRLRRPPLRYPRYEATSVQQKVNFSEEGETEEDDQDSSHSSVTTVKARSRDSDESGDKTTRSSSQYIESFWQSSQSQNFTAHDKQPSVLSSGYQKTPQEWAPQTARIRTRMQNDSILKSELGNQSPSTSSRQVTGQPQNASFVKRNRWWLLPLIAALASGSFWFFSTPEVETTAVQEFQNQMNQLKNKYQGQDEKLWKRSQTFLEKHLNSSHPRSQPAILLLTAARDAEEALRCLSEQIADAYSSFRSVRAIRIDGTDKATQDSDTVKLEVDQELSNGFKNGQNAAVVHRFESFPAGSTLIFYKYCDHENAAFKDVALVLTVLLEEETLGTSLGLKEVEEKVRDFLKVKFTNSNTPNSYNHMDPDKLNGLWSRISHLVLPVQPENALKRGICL
Structure (SMILES),composite z-score [1],z-score [2],composite z-score [3],composite z-score [4],composite z-score [5],composite z-score [6],composite z-score [7],composite z-score [8],composite z-score [9],composite z-score [10]
C=C(CCCC)/C(=C/C[C@H](OC(=O)c1ccncc1)c1ccc(OCCO)cc1)c1cnc2ccccc2c1,-0.38,-2.25,0.437,0.679,-0.159,-0.129,-0.0146,-0.125,0.49,2.52
CN1C(=O)[C@@H]2[C@@H](CC(COc3ccccc3)=C3[C@@H](CCc4ccccc4)OB(O)C[C@@H]32)C1=O,-0.0599,-0.595,-0.194,0.0212,0.662,-0.156,0.691,-0.0172,0.0197,1.4
O=C(N1CCOCC1)[C@@]1(Cc2ccccc2)COC(c2ccc(OCCCO)cc2)=N1,1.44,-1.95,-0.571,1.16,0.83,-0.0161,-0.288,-0.221,1.38,2.35
COc1ccc([Si](C)(C)[C@@H]2[C@@H](CC(=O)N3Cc4ccccc4C[C@H]3CO)O[C@]3(C(=O)N(Cc4cccc(N5CCOC5=O)c4)c4ccccc43)[C@H]2C)cc1,1.02,-3.46,0.736,-0.695,-0.611,-0.0684,-0.0243,-0.397,0.0192,0.258
O=C(NCC(O)CO)C1N=C(c2ccc(OCCCO)cc2)N(c2ccccc2)O1 (stereo not given),1.08,-0.95,0.48,0.0138,-0.332,-0.103,-0.232,-0.243,1.35,0.282
O=C(NCCN1CCOCC1)[C@@H]1c2ccccc2C(=O)N(Cc2ccccc2C(F)(F)F)[C@H]1c1ccc(CO)cc1,1.01,-0.513,-1.45,-0.804,-0.56,-0.145,-0.73,0.0703,-0.851,-0.755
CCCCCCc1nc(-c2ccc(-c3ccc(Cl)c(Cl)c3)o2)cc2c1[Si](C(C)C)(C(C)C)OC2,-0.474,-0.967,-0.924,-0.444,0.742,-0.174,-0.372,-0.278,-0.875,-0.782
CC(C)=CCCC=C(C)C(O)C1C=CC2C(=O)N(c3ccccc3)C(=O)C2N1Nc1ccc(C#N)cc1 (stereo not given),1.4,-1.96,-0.111,1.46,-0.175,-0.0459,-0.0769,-0.468,0.217,0.82
CCCN1C(=O)[C@@]2(c3ccc([N+](=O)[O-])cc3)CC(=O)N(CC34CC5CC(CC(C5)C3)C4)[C@@H]2c2ccc(CO)cc21,0.0595,-0.767,-0.242,-0.0921,-0.647,-0.0203,-0.0519,-0.873,-0.38,-0.0061
C[N+](C)(C)CCCC[C@@H]1NC(=O)[C@@H]2C[C@H](C(=O)NCc3ccc(F)cc3)[C@H](c3ccc(O)cc3)N2C1=O,0.132,-0.0213,-0.392,-0.1,0.0305,-0.178,-0.381,-0.28,2.44,1.24
COCCOC(=O)N1C(=O)[C@@]2(c3ccccc31)[C@H](C(=O)N1CCN(c3ncccn3)CC1)[C@H]1C(=O)O[C@H](c3ccccc3)[C@H](c3ccccc3)N1[C@@H]2c1ccccc1OCCO,1.35,-1.79,0.687,0.902,0.369,-0.0462,0.704,0.26,0.405,0.749
CCCC[C@H]1C[C@@H]1[C@@H]1N(C(C)=O)[C@H](c2cccc(OC)c2)CC12CC2,-0.223,-0.103,-0.305,1.03,0.878,-0.0276,0.0278,-0.643,0.632,0.154
CN(C)CCCNC(=O)[C@@]1(C)c2ccccc2C(=O)N(Cc2ccc(OC(F)(F)F)cc2)[C@H]1c1ccc(CO)cc1,0.0228,-2.26,-1.01,-0.415,0.522,-0.115,-0.0978,0.738,1.76,1.5
CC(C)=CCCC(C)=CC(O)C1C=CC2C(=O)NC(=O)C2N1Nc1ccc(Cl)cc1Cl (stereo not given),1.36,-0.922,0.41,1.69,0.254,-0.0327,0.14,1.5,1.17,0.451
CC(C)C[C@@H]1NC(=O)[C@@H]2C[C@H](C(=O)NCCCCCCNC(=O)CS)[C@H](c3cccc(OCCO)c3)N2C1=O,1.47,-0.319,0.622,1.03,0.264,0.0375,0.0611,-0.0172,1.06,2.02
NC(=O)N1C(=O)C2C(C1=O)C1C=C(CCCO)C2C(c2ccc(CN3CCCC3)cc2)N1Cc1cc2c(cc1Br)OCO2 (stereo not given),-1.36,-1.51,0.943,-0.666,-0.361,-0.128,0.0796,-0.252,0.187,-0.493
O=C1[C@H]2C=C(I)[C@H](C[C@@H]2OCCCCCCO)[C@@]12CO2,-1.14,-2.67,0.687,-1.08,-1,-0.152,-0.0362,-0.422,-0.144,0.621

Structure (SMILES),composite z-score [1],z-score [2],composite z-score [3],composite z-score [4],composite z-score [5],composite z-score [6],composite z-score [7],composite z-score [8],composite z-score [9],composite z-score [10]
O=C1c2ccccc2[C@@]2(Cc3ccccc3N(Cc3ccccc3)C2=O)[C@H](c2ccc(CO)cc2)N1Cc1ccccc1Cl,-0.728,0.0868,-0.44,-0.223,0.306,-0.202,-0.412,0.105,-0.881,-0.0792
O=C1C2C=CC(C(O)c3ccc([N+](=O)[O-])cc3)N(Nc3ccccc3F)C2C(=O)N1c1ccccc1 (stereo not given),0.395,-0.288,-0.303,0.865,0.378,0.0919,0.0442,1.01,1.55,1.06
COc1ccc([Si](C)(C)[C@H]2[C@H](CC(=O)N3CCC[C@H]3CO)O[C@@]3(C(=O)N(Cc4ccc(N5CCCCC5=O)cc4)c4ccccc43)[C@@H]2C)cc1,1.4,-1.46,0.721,0.441,-0.393,-0.0239,0.0639,1.32,1.15,1.62
CC(C)c1nc2cc(Br)ccc2c(=O)o1,1.32,-0.559,0.371,2,0.93,-0.0367,-0.427,0.418,1.61,0.868
Cc1ccc(F)cc1S(=O)(=O)N[C@H]1CCN(Cc2ccc(OC(C)C)cc2)C1,1.34,-3.4,0.379,-0.781,-1.43,-0.187,-0.0959,-0.131,0.228,-0.494
C=C(COC)C(=O)CC[C@H](OC(=O)c1cccnc1)c1ccc(OCCO)cc1,1.27,-0.345,0.65,-0.395,-1.33,-0.176,-0.379,-0.0762,2.53,0.994
C=CC[C@@]12N=C(c3ccc(OCCCO)cc3)O[C@@H]1c1ccccc1N(CCC)C2=O,1.35,-2.18,0.271,0.106,-0.242,-0.0485,0.337,0.164,1.2,1.77
CN1C(=O)C2C(C1=O)C1C=C(c3ccc(CO)cc3)C2C(C2CC2)N1C (stereo not given),0.208,0.203,0.0075,0.0024,0.103,-0.0664,-0.138,-0.0606,0.149,0.219
CCOC(=O)C1=C[C@@H](C(C)(C)C)N(S(=O)(=O)c2ccc(C)cc2)[C@H]1c1ccc(C#N)cc1,1.41,-2.04,0.282,1.37,0.226,0.055,-0.154,0.618,0.918,1.09
CC(=O)c1ccc(C(O)C2C=CC3C(=O)N(c4ccccc4)C(=O)C3N2Nc2ccc(C(C)C)cc2)cc1 (stereo not given),0.637,-0.674,0.438,0.889,0.0603,-0.0519,0.0278,1.7,0.415,0.859
COC(=O)[C@@]1(Cc2ccc(F)cc2)[C@H]2c3cc(C(=O)N4CCCC4)n(CCc4ccccn4)c3C[C@H]2CN1C(=O)c1ccccc1,0.724,-0.74,-0.27,1.16,0.42,0.136,0.887,1.53,0.294,0.0045
COCCCNC(=O)[C@@]1(Sc2ccc(C)cc2)CC(=O)N(Cc2ccccc2C(F)(F)F)[C@@H]1c1ccc(CO)cc1I,-0.779,-0.817,-1.47,-0.376,1.04,-0.139,-0.0769,0.595,-0.181,-1.2
COc1cc(C(O)C2C=CC3C(=O)N(c4ccccc4)C(=O)C3N2Nc2ccccc2)cc(OC)c1OC (stereo not given),1.46,-0.63,-0.0844,1.84,0.613,0.0472,0.551,1.66,1.6,1.9
COC(=O)c1cccc([C@H]2OC(=CC(=O)OC(C)C)C[C@@H](c3cccc(C(=O)OC)c3)O2)c1,1.43,-2.51,0.599,1.36,0.144,0.4,0.156,-0.109,3.27,0.866
COC(=O)[C@]1(CCC(=O)OC(C)(C)C)N=C(c2ccc(OCCCO)cc2)O[C@@H]1c1ccccc1N=[N+]=[N-],0.892,-2.05,-0.557,-0.175,-0.875,0.0403,-0.119,0.504,0.468,0.302
[N-]=[N+]=NCc1ccccc1[C@@H]1OC(c2ccc(OCCCO)cc2)=N[C@]1(Cc1ccccc1N=[N+]=[N-])C(=O)O,0.98,-0.909,-0.0061,1.4,0.774,0.496,0.541,1.7,0.697,1.55
CC(C)C[C@@H]1NC(=O)[C@@]23C(=O)N[C@@H](Cc4ccccc4)C2[C@H](C)[C@@]2(C)O[C@H]2C3/C=C/C/C=C\CNC(=O)CNC1=O (stereo not given in full),0.346,0.349,0.259,-0.535,-0.963,-0.0478,-0.138,-0.125,0.189,0.49
